Assay outcomes from PubChem BioAssay.
A selection: hits, their analogues and other compounds. The true share with any hit is near 1.5%.
NSD2 HMT inh – blocks human histone methyltransferase NSD2; inhibition, % at 12.5 µM; NSD2 peptide methylation, AlphaScreen, 120 min; actives 0.54% (n = 310,000); in the data active = inhibition above about 50%
miR-122 sensor – miR-122 inhibition in Huh7 cells. Huh7 miR-122 Renilla luciferase sensor, 48 h; neutral wells = 0, positive control = 100. activation (reporter increase), % at 12.5 µM. actives 0.3% (n = 340,000);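 active = mean replicate activation score at least 90 and every replicate individually at or above 90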;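 note: higher luciferase means less miR-122 activity so hits act as miR-122 inhibitors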
MLL AF4-AF9 inh – MLL-AF4/AF9 protein interaction inhibition; AlphaScreen, biotin-AF4 peptide binding to FLAG-AF9; AID 651704; inhibition, % at 10 µM; actives 0.47% (n = 350,000);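 active = every replicate reaching a set inhibition limit, whatever the replicate mean, cut at about 25% in these data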;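 note: 0% = plate neutral control median and 100% = total signal loss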
RAD52 inh – blocks human RAD52 DNA annealing; P43351; recombinant RAD52 DNA annealing, FRET fluorescence; inhibition, % at 18.7 µM; actives 0.46% (n = 360,000);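 active = every replicate showing at least 50% inhibition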
Target sequence (P43351 whole entry, looked up): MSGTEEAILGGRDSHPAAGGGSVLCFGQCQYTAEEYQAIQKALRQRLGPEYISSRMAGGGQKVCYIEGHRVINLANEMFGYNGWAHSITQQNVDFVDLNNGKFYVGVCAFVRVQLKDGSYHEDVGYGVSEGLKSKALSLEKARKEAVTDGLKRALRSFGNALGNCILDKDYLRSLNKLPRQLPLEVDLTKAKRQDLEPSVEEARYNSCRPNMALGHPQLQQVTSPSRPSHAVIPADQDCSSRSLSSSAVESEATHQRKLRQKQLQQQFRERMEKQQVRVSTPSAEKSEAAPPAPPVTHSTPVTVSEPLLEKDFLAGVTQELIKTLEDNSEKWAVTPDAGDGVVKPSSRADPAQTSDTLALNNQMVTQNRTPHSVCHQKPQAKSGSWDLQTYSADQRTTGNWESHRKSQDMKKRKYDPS
CASP6 VEID inh – caspase-6 (human) enzyme inhibition. actives 0.53% (n = 350,000). purified caspase-6, Z-VEID-R110 cleavage fluorescence. AID 686996. inhibition, % at 12.5 µM. P55212;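 active = mean inhibition across replicates at least about 35%, with every replicate also reaching that limit, limit read from the data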;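 note: 0% = median of neutral control wells and 100% = no fluorescence left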
Alpha interfer – interferes with the AlphaScreen assay signal; AC50, µM (highest dose often 12 µM), inactives show top-dose activity change, negative = inhibition; shares compounds with MLL AF4-AF9 inh; actives 45% (n = 530); AlphaScreen interference counter-screen, signal luminescence; cut-off not given, nearly all actives have AC50 up to about 14 µM
RAD52 DNA ctr – counter-screen for RAD52 inhibitors: DNA binding compounds | Salmon sperm DNA/acridine orange FP displacement | AC50, µM | shares compounds with RAD52 inh | actives 8% (n = 1,000);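 active = fitted half-maximal concentration for signal loss at or below twice the highest dose tested, in every separate run, actives reach about 64 µM in these data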
Alpha artifact – AlphaScreen assay artifact in NSD2 counter-screen. shares compounds with NSD2 HMT inh. AlphaScreen artifact counterscreen, preloaded methylated H4 peptide. AC35, µM (doses to about 10 µM), for the others: top-dose activity change, negative = signal loss. actives 9.4% (n = 1,500). AID 1053174; call rule not given here
* hit, by the source's call; i = inactive; . = no result given; ! = not active in a repeat; [ ] = dose if it differs, or a comment.

SMILES	NSD2 HMT inh	miR-122 sensor	MLL AF4-AF9 inh	RAD52 inh	CASP6 VEID inh	Alpha interfer	RAD52 DNA ctr	others
O=C(Cc1ccccn1)NCC[C@@H]1CC[C@@H](NC(=O)Nc2ccc(Cl)cc2)[C@H](CO)O1	.	.	-29	4	1	.	.
O=C(c1ccc(-c2cc(O)c3ncccc3c2)cc1)N1CCNCC1	.	-1	92*	101*	-79	3.9µM*	i
Cc1ccc(S(=O)(=O)N[C@@H]2CC[C@H](CC(=O)NCc3ccccc3F)O[C@H]2CO)cc1	.	.	1	-5	-2	.	.
CO[C@H]1CN(C)C(=O)c2cc(NC(=O)Nc3c(C)noc3C)ccc2OC[C@@H](C)N(C)C[C@@H]1C	.	.	-3	5	0	.	.
CN(C)CCCN1c2ccccc2Sc2ccc(Cl)cc21	.	0	39*!	101*	1	-32%	i
CC1(C)COC(c2cc([N+](=O)[O-])ccc2Cl)=N1	0	-8	.	.	.	.	.
CC(=O)Nc1cccc(Oc2nc(NCCN(C)C)nc3ccsc23)c1	5	.	5	90*	-73	.	i
C[C@@H]1CN([C@@H](C)CO)C(=O)c2cccc(NS(=O)(=O)c3cn(C)cn3)c2O[C@H]1CN(C)S(=O)(=O)c1cccs1	.	0[16.7 µM]	-3	-9	-2	.	.
COc1ccc(OC)c2sc(N(CCN(C)C)C(=O)c3cc(Cl)sc3Cl)nc12	.	.	21	51*	-3	.	i
O=C1c2c(O)ccc(O)c2C(=O)c2c(NCCNCCO)ccc(NCCNCCO)c21	92*	3	97*	102*	-238	0.35µM*	1.5µM*!	Alpha artifact=2µM*
COc1ccc(NC(=O)c2ccc(-c3ccc(-c4noc(C)n4)cc3C)cc2)cc1N1CCN(C)CC1	.	-15	38*	101*	.	12µM*	i
CC1NC(=O)NC1CCCCCC(=O)Nc1ccc(F)c(Cl)c1 (configuration not stated)	103*	.	93*	-20	-6	0.6µM*	.	Alpha artifact=3.8µM*
CCN(CC)CCCN(Cc1cc2cc3c(cc2[nH]c1=O)OCO3)C(=S)NCCCN(C)C	80*	-3	0	90*	-64	.	i	Alpha artifact=-7%
CC(C)NC(=O)N(C)C[C@H]1OCCCC[C@H](C)Oc2ccc(NC(=O)Cc3ccccc3)cc2C(=O)N([C@H](C)CO)C[C@@H]1C	.	2[16.7 µM]	3	-7	2	.	.
CC=Cc1ccc2n(c1=O)C[C@@H]1[C@@H](CO)[C@H](C(=O)N[C@@H](C)c3ccccc3)[C@H]2N1Cc1cccnc1 (mixture of isomers)	.	2[16.7 µM]	1	-17	2	.	.
Cc1csc(NC(=O)CSc2nncn2C)n1	1	0	.	.	.	.	.
O=C(C[n+]1ccc2ccccc2c1)c1ccccc1	1	12	3	-2	-7	.	.
O=C(OCC(=O)N1CCCCC1)c1cc2ccccc2cc1O	0	-6	.	.	.	.	.
COc1cccc(OCC(O)CN2CCC(CN3C(=O)c4cccc5cccc(c45)C3=O)CC2)c1 (configuration not stated)	5	.	34*	86*	-3	-10%	i
Cc1cc(C)cc(OCC(O)CN2CCC(CN3C(=O)c4cccc5cccc(c45)C3=O)CC2)c1 (configuration not stated)	0	-67	30*	95*	2	-33%	i
OCCN1CCN(CCCN2c3ccccc3Sc3ccc(Cl)cc32)CC1	.	-4	40*	102*	-8	-32%	i
COc1ccc(-c2nc(C#N)c(N3CCC(C)CC3)o2)cc1	-1	-7	1	-11	0	.	.
Cc1cc(C(=O)Nc2cccc3c2O[C@H](CN(C)S(=O)(=O)c2cn(C)cn2)[C@H](C)CN([C@@H](C)CO)C3=O)n(C)n1	.	1[16.7 µM]	-3	5	-3	.	.
C[C@H]1CN([C@@H](C)CO)C(=O)c2cc(NC(=O)Cc3cn(C)c4ccccc34)ccc2O[C@H]1CN(C)Cc1ccc(C(F)(F)F)cc1	.	2[16.7 µM]	-1	-14	0	.	.
Cc1ccc(S(=O)(=O)Nc2cccc3c2O[C@H](CN(C)S(=O)(=O)c2ccccc2)[C@H](C)CN([C@H](C)CO)C3=O)cc1	.	-12[16.7 µM]	-2	7	0	.	.
Cc1nc2cc(Oc3nc(NCCN(C)C)nc4ccsc34)ccc2s1	14	1	11	78*	-73	.	i
